Measurements published in PubChem BioAssay (NCATS).
Inconclusive results are not listed. Values without a mark were called inactive. Calls of active or inactive are those of the source. The call rests on the fitted dose curve; in most records, active means well fitted inhibition curve with a large enough effect; inconclusive means small, poorly fitted or top-dose-only effect; inactive means flat fitted curve, though single readings scatter.

Target: Voltage-gated inwardly rectifying potassium channel KCNH2 (Homo sapiens) (UniProt Q12809)
Test: qHTS Assay for Small Molecule Inhibitors of the Human hERG Channel Activity (AID 588834);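 further: lower thallium flux fluorescence means stronger hERG block; nearly all actives have a fitted effect of over 50% in size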; on activity change, negative = inhibition: top concentration of the series differs between compounds
Settings: U2OS BacMam hERG, FluxOR thallium flux fluorescence; series mostly up to 46.1 µM; activity change, negative = inhibition: at the top concentration
Summary of the method: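 U2OS cells transduced with hERG via BacMam (MOI ~100), plated 2000/well, loaded with FluxOR thallium dye, compound ~10 min, then stimulation buffer; fluorescence decrease read kinetically; AC50 from Hill fits.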
On the % scale 0 is the no-effect control and ±100 the full control effect; potency means the concentration at half of the fitted maximal effect.

Sequence of Voltage-gated inwardly rectifying potassium channel KCNH2 (Homo sapiens) (Q12809 whole entry, looked up): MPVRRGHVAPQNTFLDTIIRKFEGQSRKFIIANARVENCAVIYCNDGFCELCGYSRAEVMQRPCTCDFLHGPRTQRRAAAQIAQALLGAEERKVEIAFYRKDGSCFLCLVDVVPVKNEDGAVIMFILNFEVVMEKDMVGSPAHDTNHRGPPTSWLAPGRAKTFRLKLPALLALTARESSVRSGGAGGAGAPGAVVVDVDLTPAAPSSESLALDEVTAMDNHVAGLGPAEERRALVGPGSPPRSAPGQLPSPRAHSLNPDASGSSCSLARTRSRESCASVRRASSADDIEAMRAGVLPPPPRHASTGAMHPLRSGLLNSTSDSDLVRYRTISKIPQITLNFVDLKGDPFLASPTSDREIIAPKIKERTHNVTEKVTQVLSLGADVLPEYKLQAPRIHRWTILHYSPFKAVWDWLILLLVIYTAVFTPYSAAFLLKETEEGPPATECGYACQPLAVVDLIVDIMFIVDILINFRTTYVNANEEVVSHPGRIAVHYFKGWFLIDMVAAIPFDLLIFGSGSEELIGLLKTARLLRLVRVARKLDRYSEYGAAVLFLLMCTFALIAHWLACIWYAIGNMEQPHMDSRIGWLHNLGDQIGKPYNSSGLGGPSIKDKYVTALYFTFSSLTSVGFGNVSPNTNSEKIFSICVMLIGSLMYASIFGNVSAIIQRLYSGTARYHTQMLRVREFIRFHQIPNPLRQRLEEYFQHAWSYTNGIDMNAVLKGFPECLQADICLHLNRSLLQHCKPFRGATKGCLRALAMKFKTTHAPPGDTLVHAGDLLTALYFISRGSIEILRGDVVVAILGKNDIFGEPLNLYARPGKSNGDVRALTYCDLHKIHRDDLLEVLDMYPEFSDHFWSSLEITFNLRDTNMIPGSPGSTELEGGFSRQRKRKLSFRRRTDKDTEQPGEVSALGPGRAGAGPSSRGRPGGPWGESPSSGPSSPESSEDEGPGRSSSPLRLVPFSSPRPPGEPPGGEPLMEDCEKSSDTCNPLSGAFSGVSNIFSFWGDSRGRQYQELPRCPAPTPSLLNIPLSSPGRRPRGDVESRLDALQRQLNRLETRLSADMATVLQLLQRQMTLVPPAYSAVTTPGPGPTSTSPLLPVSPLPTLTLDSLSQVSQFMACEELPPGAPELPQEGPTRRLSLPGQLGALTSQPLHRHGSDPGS

Structure (SMILES)	Potency	activity change, negative = inhibition
CC(C)(C)C1(O)CCN2CC3c4ccccc4CCc4cccc(c43)C2C1 (centres undefined)	2.82 µM (active)	–
CCC(=O)O[C@@H]1CC(=O)O[C@H](C)C/C=C/C=C/[C@H](O)[C@H](C)C[C@H](CC=O)[C@H](O[C@@H]2O[C@H](C)[C@@H](O[C@H]3C[C@@](C)(O)[C@@H](OC(=O)CC)[C@H](C)O3)[C@H](N(C)C)[C@H]2O)[C@H]1OC	–	6.55% [at 20.6 µM]
Cc1cc(CC(C)CC(C)(C)C)n(O)c(=O)c1 (centres undefined) (tested in a mixture with another compound)	–	29.2%
CO[C@@H]1[C@@H](O[C@@H]2O[C@H](C)[C@@H](O[C@H]3C[C@@](C)(O)[C@@H](OC(=O)CC(C)C)[C@H](C)O3)[C@H](N(C)C)[C@H]2O)[C@@H](CC=O)C[C@@H](C)C(=O)/C=C/C2OC2C[C@@H](C)OC(=O)C[C@H]1OC(C)=O (some centres undefined)	–	8.54%
CC(Oc1ccccc1)C(=O)N[C@@H]1C(=O)N2[C@@H]1SC(C)(C)[C@@H]2C(=O)O (some centres undefined)	–	-10.4% [at 20.6 µM]
CCc1ccc2c(c1)N(CC(C)CN(C)C)c1ccccc1S2 (centres undefined)	7.94 µM (active)	–
CCOC(=O)O[C@]1(C(=O)COC(=O)CC)CC[C@H]2[C@@H]3CCC4=CC(=O)C=C[C@]4(C)[C@H]3[C@@H](O)C[C@@]21C	–	5.74% [at 20.6 µM]
CO[C@H]1C=CO[C@@]2(C)Oc3c(C)c(O)c4c(O)c(c(/C=N/N5CCN(C6CCCC6)CC5)c(O)c4c3C2=O)NC(=O)/C(C)=C\C=C[C@H](C)[C@H](O)[C@@H](C)[C@@H](O)[C@@H](C)[C@H](OC(C)=O)[C@@H]1C	–	-11%
CN1CCC(CN2c3ccccc3Sc3ccccc32)C1 (centres undefined)	12.6 µM (active)	–
